Hit rate of the full screen: of about 1,500 compounds, about 460 (31%) were called active. Another 1% or so got no clear call; they are omitted. Only a sample is shown. Measured potencies and affinities stand elsewhere. Values without a mark were called inactive.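 Rule for the calls: active = curve reaches 40% activation over neutral controls at an AC40 no higher than the top valid tested concentration; inconclusive = no clear call, values can overlap the other calls; inactive = signal moving opposite to the expected increase, and the rest.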
Test: GLuc-reported insulin release enhancers, glucose-stimulated beta cells – cell-based, INS-1E, Gaussia luciferase, luminescence, cherry-pick, set 2, dose response (AID 977607);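 note: 0% = median of the plate neutral control wells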
Details: INS-1E GLuc insulin secretion reporter, 2-3 h, active compounds read high; at 35 µM, 100% = signal doubled over neutral wells unless noted
In the case of `COc1ccccc1-c1cnc2c(c1)C(=O)N([C@H](C)CO)C[C@@H](C)[C@@H](CN(C)C(C)=O)O2`, the max activation is reported as 35.5% [at 0.015 µM, 100% = signal doubled over neutral wells]. In the case of `O=C(NC1CCCCC1)c1cccnc1Sc1ccccc1`, the max activation is reported as -28.1% [at 0.015 µM, 100% = signal doubled over neutral wells]. With `CCCCc1nc(NCCN)c(C#N)c2c1CSC(C)(C)C2` the max activation was -17.6% [at 0.046 µM, 100% = signal doubled over neutral wells]. In the case of `O=C(Nc1ccc(Br)cc1)c1cc2ccccn2n1`, the max activation is reported as -31.1% [at 0.42 µM, 100% = signal doubled over neutral wells]. With `O=C(NC(=S)NCC1CCCO1)c1ccc(Cl)cc1Cl` (stereo not given) the max activation was -19.4% [at 0.005 µM, 100% = signal doubled over neutral wells]. In the case of `O=C(OCc1c(-c2ccccc2)ncc2ccccc12)c1cccs1`, the max activation is reported as -36.4% [at 11 µM, 100% = signal doubled over neutral wells]. In the case of `CCc1nc2ccc(C(=O)N(C)CCCN(C)C)cn2c1N(C=O)CCC(C)C`, the max activation is reported as -21.2% [at 1.2 µM, 100% = signal doubled over neutral wells]. In the case of `O=C(O)CNS(=O)(=O)c1ccc2c(c1)Cc1cc(S(=O)(=O)NCC(=O)O)ccc1-2`, the max activation is reported as -16.4% [at 0.0016 µM, 100% = signal doubled over neutral wells]. With `Cc1cc(-c2ccc(Br)cc2)n2nc(C)cc2n1` the max activation was -25.9% [at 0.005 µM, 100% = signal doubled over neutral wells]. Compound `c1ccc(-c2nc(NCC3CC3)nc3ccsc23)cc1` has a max activation of -19.8%. For `COc1cc2[nH]c(-c3ccc(C)cc3)cc(=O)c2cc1OC`, the max activation was -18.5% [at 3.8 µM, 100% = signal doubled over neutral wells]. For `CC(=O)NN1C(=O)c2ccccc2NC1c1ccccc1O` (stereo not given), the max activation was -23.9% [at 0.42 µM, 100% = signal doubled over neutral wells]. With `O=C(Cn1nnc(-c2ccccc2)n1)N=Nc1c(O)[nH]c2ccccc12` the max activation was 32.5%. In the case of `COc1ccc2nc3ccccc3nc2c1NC(=O)c1ccc(Cl)cc1`, the max activation is reported as -10.8% [at 0.046 µM, 100% = signal doubled over neutral wells]. With `COc1cc(Cl)c(C)cc1NC(=O)c1ccccc1NC(=O)CN1CCN(C(C)=O)CC1` the max activation was -25.4% [at 3.8 µM, 100% = signal doubled over neutral wells]. In the case of `COc1cc2c(cc1OC)C(Nc1ccccc1)=NC(C)(C)C2`, the max activation is reported as -20.4% [at 0.005 µM, 100% = signal doubled over neutral wells]. `Cc1cc(Oc2cccnc2)ccc1NC(=O)Cc1cn(C)c2ccccc12` showed a max activation of -32.7%. With `O=C(Nc1ccccc1C(=O)N/N=C/c1ccccc1)c1ccco1` the max activation was -16.8% [at 0.0016 µM, 100% = signal doubled over neutral wells]. With `Cc1cc(C(=O)NC(C)CCC(C)C)c2ccccc2n1` (stereo not given) the max activation was 29.7% [at 1.2 µM, 100% = signal doubled over neutral wells]. For `CCCCNC(=O)C1(C)CCN1C(=O)Cc1cccc2ccccc12` (stereo not given), the max activation was 11.1% [at 0.015 µM, 100% = signal doubled over neutral wells]. Compound `CCNC(=O)C1(C)CCCN1Cc1cccc(C(F)(F)F)c1` (stereo not given) has a max activation of -24%. For `CCOc1ccc(C(=O)NCC(=O)Nc2cc(C)ccn2)cc1OCC`, the max activation was -21.2% [at 11 µM, 100% = signal doubled over neutral wells]. With `Cn1c(=O)n(Cc2ccccc2Br)c2ccccc21` the max activation was 20.4% [at 0.0016 µM, 100% = signal doubled over neutral wells]. With `O=c1[nH]nc(-c2ccc(F)cc2)cc1Cc1cccs1` the max activation was 13.5% [at 3.8 µM, 100% = signal doubled over neutral wells]. For `Clc1ccc(-c2cc(CN3CCOCC3)no2)cc1`, the max activation was -22.2% [at 11 µM, 100% = signal doubled over neutral wells]. In the case of `CCNc1nc(NCC)nc(N(C)/N=C/c2ccco2)n1`, the max activation is reported as 24.3% [at 11 µM, 100% = signal doubled over neutral wells]. With `COc1cc(C(C(=O)NC2CCCC2)N(Cc2ccco2)C(=O)c2snc(C(N)=O)c2N)cc(OC)c1OC` (stereo not given) the max activation was 22.3% [at 0.015 µM, 100% = signal doubled over neutral wells]. With `COc1ccc(C2C3CCCCC3(O)CCN2C(=O)c2cccs2)cc1` (stereo not given) the max activation was -22.1% [at 0.046 µM, 100% = signal doubled over neutral wells]. For `CC1CCC(NCCNC(=O)c2ccco2)CC1` (stereo not given), the max activation was -20.4%. For `Cc1cc(Br)c2c(c1)C1(OCCO1)C(=O)N2`, the max activation was -12%. With `CC(=O)c1cccc(NC2c3ncccc3C(=O)N2Cc2ccco2)c1` (stereo not given) the max activation was 50.6% [at 11 µM, 100% = signal doubled over neutral wells]. For `O=C1c2cccnc2C(Nc2ccc(F)c(Cl)c2)N1Cc1cccs1` (stereo not given), the max activation was -13.1% [at 0.135 µM, 100% = signal doubled over neutral wells]. In the case of `C=CCN1C(=O)CSc2ccc(C(=O)OCC)cc21`, the max activation is reported as -11.5% [at 3.8 µM, 100% = signal doubled over neutral wells]. For `CCCN(Cc1nnc(-c2ccccc2Cl)o1)C(=O)c1cc2ccccc2o1`, the max activation was -17% [at 11 µM, 100% = signal doubled over neutral wells]. For `Cc1cc(C)cc(N(C(=O)C(F)(F)F)C(C(=O)NC2CCCCC2)c2cccs2)c1` (stereo not given), the max activation was 37.1% [at 0.42 µM, 100% = signal doubled over neutral wells]. Compound `Cc1ccc(S(=O)(=O)N2CCN(C(=O)COC(=O)c3ccc(O)cc3)CC2)c(C)c1` has a max activation of -39.9%. For `N#CC1=C(N)Oc2n[nH]c(-c3ccc(F)cc3)c2C1c1cccnc1` (stereo not given), the max activation was 43%. For `COc1ccc(S(=O)(=O)N(C)CC(=O)Nc2ccc3c(c2)OCCO3)cc1OC`, the max activation was 41.6% [at 0.0016 µM, 100% = signal doubled over neutral wells]. In the case of `O=C(O)Cc1ccc(NS(=O)(=O)c2ccc3c(c2)OCCO3)cc1`, the max activation is reported as -23.1% [at 0.0016 µM, 100% = signal doubled over neutral wells]. With `O=C(N=C1SC2CS(=O)(=O)CC2N1c1ccc(F)c(Cl)c1)C1CC1` (stereo not given) the max activation was -16.2% [at 0.046 µM, 100% = signal doubled over neutral wells]. With `Cc1cc2nc(-c3ccccc3O)[nH]c2cc1C` the max activation was -13.8% [at 0.42 µM, 100% = signal doubled over neutral wells]. With `Cc1ccc(NC(=O)c2cc(-c3ccccc3O)n[nH]2)cc1C` the max activation was 17.3%. For `O=C(c1cc(-c2ccc(F)cc2)nc2ccccc12)N1CCN(C2CCS(=O)(=O)C2)CC1` (stereo not given), the max activation was -24.6% [at 0.0016 µM, 100% = signal doubled over neutral wells]. For `CC(=O)c1cccc(N(CC(=O)NC2CCCCC2)C(=O)Cn2nnc(-c3ccccc3)n2)c1`, the max activation was -24.8% [at 0.0016 µM, 100% = signal doubled over neutral wells]. `CCOc1nc(-c2ccccc2)c2cc(Br)ccc2n1` showed a max activation of 13.2%. For `COc1ccc(C(=O)Nc2nnc(-c3ccco3)s2)cc1`, the max activation was -13.7% [at 0.135 µM, 100% = signal doubled over neutral wells]. With `NC(=O)C1CCN(C(=O)CCNS(=O)(=O)c2ccccc2F)CC1` the max activation was 14.1% [at 1.2 µM, 100% = signal doubled over neutral wells]. Work on `CCn1cc(C(=O)O)c(=O)c2cc(F)c(N3CCN(C(=S)NC(=O)c4cccc(C)c4)CC3)cc21` yielded a max activation of -20.5%. `CCOc1ccc(CCNC(=O)COC(=O)c2cccc(N(C)C)c2)cc1OCC` gave a max activation of -44%. In the case of `CC(C)CC(=O)Nc1cccc(-c2nc3ncccc3o2)c1`, the max activation is reported as -18.2% [at 0.0016 µM, 100% = signal doubled over neutral wells]. For `CN1CCN(c2ccc(NC(=O)c3ccc(Oc4ccccc4)cc3)cc2)CC1`, the max activation was -14.3% [at 0.015 µM, 100% = signal doubled over neutral wells]. With `COc1ccc(S(=O)(=O)N2CCCCC2)cc1NC(=O)C1CCCC1` the max activation was -27.7% [at 0.135 µM, 100% = signal doubled over neutral wells]. In the case of `O=C(NCc1ccccc1)c1cccnc1Sc1ccccc1`, the max activation is reported as 14.4% [at 3.8 µM, 100% = signal doubled over neutral wells]. In the case of `CCOCCCn1c(SCc2ccccc2)nnc1-c1ccncc1`, the max activation is reported as 27.1% [at 1.2 µM, 100% = signal doubled over neutral wells]. With `CNc1nc(-c2ccccc2)cc(-c2ccccc2)n1` the max activation was -32.2%.

Source: PubChem BioAssay AID977607 (Broad Institute, 2014)
